Test results: PubChem BioAssay AID2315 (National Center for Advancing Translational Sciences (NCATS), 2010)
Out of some 290,000 compounds screened, about 27,000 (9.3%) were called active. The sample as a whole holds a higher share of actives than the screen did. Unmarked numbers belong to inactive results. Rule as the data show it: active = inhibition mostly above about 28% (no sharp cut-off); inactive = mostly below about 43%.

test: A qHTS for Small Molecule Inhibitors of Shiga Toxin; settings: Vero cells, Shiga toxin protein synthesis inhibition reporter; at 38.7 µM, active compounds read high; also: 0% is about no effect

Compound | inhibition
COc1ccccc1N1CCN(C(=O)c2cc(=O)c3cc(C)cc(C)c3o2)CC1 | 3.39%
COc1ccc(CNC(=O)c2cc(=O)c3c(C)cc(C)cc3o2)cc1 | -1.33%
Cc1ccc(NC(=O)c2ccn(C(=O)Nc3ccccc3)n2)c(C)c1 | 92.2% (active)
CCc1nnc(NC(=O)/C=C/c2ccc(C)o2)s1 | 26.8%
CCN(CC)CCNCC(=O)Nc1ccc(Oc2ccccc2)cc1 | 3.13%
COc1ccc(NC(=O)c2ccco2)cc1NC(=O)c1ccc(C#N)cc1F | -2.14%
COc1cc(C2/C(=C(\O)c3ccc4c(c3)CC(C)O4)C(=O)C(=O)N2c2nnc(C)s2)cc(OC)c1OC (stereo not drawn) | -6.77%
COc1ccccc1N1CCN(C(=O)c2cc(=O)c3cc(C)ccc3o2)CC1 | 19.1%
O=C(O)c1ccccc1-c1ccccc1C(=O)Nc1nccs1 | 16.1%
COc1ccc(C)cc1N(CC(=O)NC(C)c1ccccc1)S(C)(=O)=O (stereo not drawn) | -6.92%
COc1ccc(C(C(O)C(=O)c2c[nH]c3ccccc23)N2CCN(c3ccccc3)CC2)cc1 (stereo not drawn) | -5.67%
CCN(CC)c1ccc(C(=O)N/N=C/c2ccc(N3CCOCC3)cc2)cc1 | -11.2%
CC(=O)Nc1cccc([N+](=O)[O-])c1 | 17.7%
CCOC(=O)CC1(NC(=O)c2cc(COc3cncc(Cl)c3)on2)CCCCC1 | -11.8%
O=C(CSc1nc2ccccc2o1)N1c2ccccc2Sc2ccc(Cl)cc21 | -8.96%
CCCN1C2CCCC1CC(NC(=O)c1cccc(OC)c1)C2 (stereo not drawn) | 12.9%
O=C(CSc1nc2ccc([N+](=O)[O-])cc2[nH]1)c1ccc(Cl)cc1 | -3.36%
O=C1c2ccccc2C(=O)c2c1cccc2N1CCN(Cc2ccccc2)CC1 | 47.7%
CCOc1ccccc1NS(=O)(=O)c1cc2c3c(c1)C(C)C(=O)N3CCC2 (stereo not drawn) | -4.9%
CC1(C(=O)O)CCC(C(=O)Nc2ccc(Cl)c(Cl)c2)C1(C)C (stereo not drawn) | -2.66%
O=C(CSc1nnnn1C1CCCC1)N1CCCCC1 | 110% (active)
CC(=O)Nc1ccc(Nc2ncnc3c2nnn3Cc2ccccc2Cl)cc1 | -4.64%
COc1ccc(C(=O)CN(C(=O)c2ccc(Cl)cc2)N2C(=O)c3ccccc3C2=O)cc1 | -9%
O=C(COc1ccc(Cl)cc1)NCCC1=CCCCC1 | 19.6%
CCOc1ccc(N(CC(=O)Nc2ccccc2F)S(=O)(=O)c2c(C)[nH]c(=O)[nH]c2=O)cc1 | -4.99%

Compound | inhibition
CCc1[nH]nc(C(=O)N2CCCC(CO)(Cc3ccc(F)cc3F)C2)c1C (stereo not drawn) | -13.8%
Cc1cccc(OC(=O)c2sc3ncn(C)c(=O)c3c2C)c1 | 67.1% (active)
O=C(c1ccc(Br)o1)N1CCN(CCOc2ccccc2)CC1 | -4.41%
O=C(Nc1ccc(S(=O)(=O)N2CCCCC2)cc1)c1cnccn1 | -1.88%
CC(C)=N/N=C1/NC(=O)C(Cc2ccccc2)S1 (stereo not drawn) | -7.41%
O=C(c1ccccc1)c1ccc(C(=O)N2CCN(c3ccccc3)CC2)cc1 | 30.8%
O=C(c1cc2cc(Br)cc(Br)c2oc1=O)N1CCOCC1 | 11.8%
O=C1NC(c2ccncc2)Nc2sc3c(c21)CCCC3 (stereo not drawn) | 64.1% (active)
Cc1ccccc1Nc1nc(N)nc(CSc2ccccc2)n1 | 87.7% (active)
COc1ccc(Br)cc1C1C2C=CCC(C)C2C(=O)N1Cc1ccccc1 (stereo not drawn) | 2.19%
COC(=O)CSc1nc(C)c2ccc(OC)cc2n1 | 44.6% (active)
Fc1ccc(/C=N/n2c(COc3ccccc3)n[nH]c2=S)cc1 | -5.88%
Cc1ccc(-c2nc(-c3ccncc3)no2)c(C)c1 | 80.3% (active)
O=S(=O)(Cc1noc(-c2ccc(OC(F)(F)F)cc2)n1)c1ccc(F)cc1 | 60.4%
CCn1c(SCC(=O)NC2=NCCS2)nnc1C(C)NC(=O)c1ccccc1F (stereo not drawn) | -15.6%
O=C(CCc1nnc2ccc(NCc3ccco3)nn12)Nc1cc(F)ccc1F | -6.06%
O=C(Nc1ccncc1)c1ccccc1[N+](=O)[O-] | 5.85%
CCc1ccc(C(=O)NN=C2CCCCCC2)s1 | 50.4% (active)
Cc1cccc(C)c1NC(=O)CN1C(=O)C(C)Oc2ccccc21 (stereo not drawn) | -3.24%
CN(C)S(=O)(=O)c1ccc(C(=O)NCCN=C2NS(=O)(=O)c3ccccc32)cc1 | -13.8%
Cc1ccc(N(C(=O)CNC(=O)c2ccco2)C(C(=O)NC2CCCC2)c2ccncc2)cc1 (stereo not drawn) | -7.6%
Cc1ccccc1CN(c1ccc(C(=O)NCC2CCCO2)cc1)S(C)(=O)=O (stereo not drawn) | -12.3%
CCn1c(COc2ccccc2)nnc1SCC(=O)Nc1ccc2c(c1)OCCO2 | 4.75%
CC(C)=CCc1c(O)c(CC=C(C)C)c2occ(-c3ccc(O)cc3)c(=O)c2c1O | 46.6% (active)
CCCCCn1c(=O)[nH]c2cc(C(=O)NCCCN3CCCCC3C)ccc2c1=O (stereo not drawn) | -23.9%

Compound | inhibition
CN(C)Cc1c(C#N)c2ccccc2n1C | -25%
COCCCNC(=O)Cn1cc(C(=O)C2CC2)c2ccccc21 | -8.71%
CCOC(=O)C1CCN(S(=O)(=O)c2ccc3c(c2)N(C(C)=O)CCO3)CC1 | 15.1%
CC1CCCCC1NC(=O)/C(C#N)=C/C=C/c1ccccc1[N+](=O)[O-] (stereo not drawn) | 52.2% (active)
COc1ccc(Cl)cc1NC(=O)c1cccc(N2C(=O)C3CC=CCC3C2=O)c1 (stereo not drawn) | -4.45%
Cc1nc2ccccc2cc1C(=O)N/N=C/c1ccc([N+](=O)[O-])cc1 | -4.74%
Cc1nn2c(=O)cc(COC(=O)c3ccc(NC(=O)C(C)(C)C)cc3)nc2s1 | 35.5%
COc1cccc(N(CC(=O)NCc2ccccc2)C(=O)CCC(=O)Nc2nccs2)c1 | -2.69%
Brc1ccccc1/C=N/Nc1nc2ccccc2o1 | 68.5% (active)
CCCNC(=O)c1ccc(Cl)c(Cl)c1 | -6.36%
COc1ccccc1N(CC(=O)N/N=C(\C)c1ccccc1O)S(=O)(=O)c1ccc(C)cc1 | -3.24%
CC1=Nn2c(nnc2-c2ccccc2)SC1 | -3.08%
Cc1nc(N)nc(SCc2ccc([N+](=O)[O-])cc2)c1N | -4.97%
O=c1[nH]n(-c2ccc([N+](=O)[O-])cc2)c(=O)c2ccccc12 | -17%
O=c1c(-c2ccc(Cl)cc2)[n+]([O-])c2ccccc2n1OCc1nc2ccccc2[nH]1 | 59.6% (active)
O=C(Nc1cc2ccccc2oc1=O)C1CCCCC1 | 55.5% (active)
CCN(CC)c1ccc(C(=O)NNC(=O)CCc2nc3ccccc3c(=O)[nH]2)cc1 | 10.9%
CN(C)CCN(Cc1ccccc1)S(=O)(=O)c1csc(C(N)=O)c1 | -1.58%
O=C(Nc1ccc(S(=O)(=O)Nc2ncccn2)cc1)C12CC3CC(CC(C3)C1)C2 | 17.2%
O=C(CCC(=O)c1cccs1)NC1CCCCCC1 | 29.7%
COc1ccc(Oc2cn[nH]c2-c2ccc(OC)cc2O)cc1 | -5.45%
COc1ccccc1C(=O)NC(=S)NC12CC3CC(CC(C3)C1)C2 | -21.8%
Cc1csc(NC(=O)Nc2ccccc2[N+](=O)[O-])n1 | 67.7% (active)
NS(=O)(=O)c1ccc(CCNC(=O)c2ccc(Cl)cc2[N+](=O)[O-])cc1 | 12.8%
CN(C)C(=O)Cn1c(=O)n(S(=O)(=O)c2ccccc2)c2ccccc21 | -3.04%

Compound | inhibition
O=C(OCC(=O)c1cccs1)C1=COCCO1 | 98.9% (active)
C=Cn1cc[n+](CC(=O)c2ccc(OC)c(OC)c2)c1 | -7.58%
CSc1ccc(/C=N/NC(=O)c2cccc(Cl)c2)cc1 | 4.92% (active)
Cc1ccc(OCC(=O)Nc2ccc(S(=O)(=O)Nc3ccccn3)cc2)cc1 | 2.76%
Cn1cnnc1SCc1nnc(-c2ccccc2Br)o1 | 58.3% (active)
COc1ccc(Br)cc1C(=O)NC(=S)Nc1cc(-c2nc3ccccc3[nH]2)ccc1C | 0% (active)
O=C(CSc1nc2ccccc2s1)Nc1ccc(C(=O)O)cc1 | -1.35%
N#CC(C#N)=CN=c1ccn(Cc2ccc(Cl)cc2Cl)cc1 | 1.18%
CN(C)CCCNC(=S)N1CCN(c2nc(-c3ccccc3)cs2)CC1 | 23.7%
CCOC(=O)C1=C(C(=O)OCC)C(C(=O)OCC)N(S(=O)(=O)C(F)(F)F)c2ccccc21 (stereo not drawn) | 18.6%
CC(NC(=O)COC(=O)c1ccc2c(c1)OCO2)c1ccccc1 (stereo not drawn) | 17.4%
CC(C)NC(=O)C(c1ccc(F)cc1)N(C(=O)CCC(=O)Nc1ccccn1)c1ccccc1F (stereo not drawn) | -8.5%
Cc1ccc(CSCC2Nc3ccc(C(=O)N4CCN(c5ccc(F)cc5)CC4)cc3NC2=O)cc1 (stereo not drawn) | 13.1%
COc1ccc(/C=N/Nc2ncnc3sc4c(c23)CCCC4)cc1O | 79.2% (active)
CCOC(=O)c1cnc2ccc(F)cc2c1Nc1ccc2c(c1)OCCO2 | 35% (active)
Cc1ccc(C(C[N+](=O)[O-])c2c(C)cc3ccccn23)cc1 (stereo not drawn) | 6.95%
CCS(=O)(=O)n1nc(-c2ccc(OC)cc2)nc1SC | 63.1%
CCCc1nc2scc(-c3ccc(C)cc3)c2c(=O)n1N | 44.2%
Cc1ccc(NC(=O)CN2CCC(C(N)=O)CC2)cc1[N+](=O)[O-] | 26%
C[C@H]1CCC[C@@]2(C)CCCC[C@]12O | 12.1%
CC(=O)N1c2ccc(S(=O)(=O)N3CCC(C(=O)N4CCN(c5ccccc5)CC4)CC3)cc2CC1C (stereo not drawn) | -2.12%
CCOC(=O)c1c(C)[nH]c(C(=O)COc2ccc3c(c2)OCO3)c1C | 17.2%
COc1ccc(NC(=O)c2cc([N+](=O)[O-])ccc2NC(=O)CNC2CCCCC2C)c(OC)c1 (stereo not drawn) | 7.27%
